Measurements reported in article PMC7862700, “An all-to-all approach to the identification of sequence-specific readers for epigenetic DNA modifications on cytosine”.

Experiments:
Test in all cases: DAPPL (digital affinity profiling via proximity ligation, sequencing); 10 mM Tris-HCl pH 7.5, 50 mM NaCl, 1 mM DTT, 4% glycerol, room temperature, 30 min; GST-TFs on glutathione beads, 16-mer random dsDNA library, 0.1% formaldehyde crosslink after washing; high values mean tight binding
[1] = target: T1, FEV (Homo sapiens, UniProt Q99581 1-238); details: protein: recombinant; tags: N-terminal GST; dsDNA, one strand shown
T1 sequence: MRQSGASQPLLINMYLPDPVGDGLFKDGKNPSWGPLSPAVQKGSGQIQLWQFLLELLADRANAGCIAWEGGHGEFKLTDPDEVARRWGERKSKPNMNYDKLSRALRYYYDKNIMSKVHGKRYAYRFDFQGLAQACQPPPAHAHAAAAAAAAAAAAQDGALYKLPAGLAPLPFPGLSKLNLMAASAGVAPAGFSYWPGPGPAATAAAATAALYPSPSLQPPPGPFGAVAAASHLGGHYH
Outline: (§1)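 Pools of DNA-barcoded human transcription factors, expressed in yeast as GST fusions on glutathione beads and combined with a tag-only sample, were incubated with 200 nmole of a 16-mer random double-stranded DNA library. Incubation took 30 min at room temperature in Tris/NaCl/DTT/glycerol buffer and was followed by washing, 0.1% formaldehyde crosslinking, proximity ligation (BsaI/T4 ligase, 1 h, 37 °C), PCR amplification and sequencing on an Illumina NextSeq500. Binding signal is the ratio of a hexamer's read frequency for a factor to its frequency for the tag-only sample.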

[2] = target: ETV5 (Homo sapiens, UniProt P41161 1-510); details: protein: recombinant; tags: N-terminal GST; dsDNA, one strand shown
Outline: as §1

[3] = target: HSF1 (Homo sapiens, UniProt Q00613 1-529); details: protein: recombinant; tags: N-terminal GST; chain copies: 3; dsDNA, one strand shown
Outline: as §1

[4] = target: T2, SPIC (Homo sapiens, UniProt Q8N5J4 1-248); details: protein: recombinant; tags: N-terminal GST; dsDNA, one strand shown
T2 sequence: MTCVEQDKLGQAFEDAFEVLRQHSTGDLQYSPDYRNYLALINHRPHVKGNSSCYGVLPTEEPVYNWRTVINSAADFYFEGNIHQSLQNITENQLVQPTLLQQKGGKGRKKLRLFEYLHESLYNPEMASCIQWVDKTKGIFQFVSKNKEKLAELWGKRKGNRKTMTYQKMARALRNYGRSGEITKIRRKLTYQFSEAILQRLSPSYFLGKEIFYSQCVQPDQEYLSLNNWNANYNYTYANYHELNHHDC
Outline: as §1

[5] = target: ELF4 (Homo sapiens, UniProt Q99607 1-663); details: protein: recombinant; tags: N-terminal GST; dsDNA, one strand shown
Outline: as §1

[6] = target: T3, ELK4 (Homo sapiens, UniProt P28324-2 1-405); details: protein: recombinant; tags: N-terminal GST; dsDNA, one strand shown
T3 sequence: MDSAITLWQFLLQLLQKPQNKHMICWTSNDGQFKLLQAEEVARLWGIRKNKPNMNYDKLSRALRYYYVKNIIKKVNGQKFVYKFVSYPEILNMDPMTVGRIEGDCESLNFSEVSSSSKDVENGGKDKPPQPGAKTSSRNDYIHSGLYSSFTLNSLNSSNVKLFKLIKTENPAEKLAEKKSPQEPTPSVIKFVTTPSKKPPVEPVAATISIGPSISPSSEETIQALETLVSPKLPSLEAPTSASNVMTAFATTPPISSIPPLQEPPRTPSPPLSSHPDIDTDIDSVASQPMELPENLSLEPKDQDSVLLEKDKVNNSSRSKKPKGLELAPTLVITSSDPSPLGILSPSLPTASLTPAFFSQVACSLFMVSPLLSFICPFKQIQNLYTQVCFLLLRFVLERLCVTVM
Outline: as §1

[7] = target: T4, ETV2 (Homo sapiens, UniProt O00321 1-342); details: protein: recombinant; tags: N-terminal GST; dsDNA, one strand shown
T4 sequence: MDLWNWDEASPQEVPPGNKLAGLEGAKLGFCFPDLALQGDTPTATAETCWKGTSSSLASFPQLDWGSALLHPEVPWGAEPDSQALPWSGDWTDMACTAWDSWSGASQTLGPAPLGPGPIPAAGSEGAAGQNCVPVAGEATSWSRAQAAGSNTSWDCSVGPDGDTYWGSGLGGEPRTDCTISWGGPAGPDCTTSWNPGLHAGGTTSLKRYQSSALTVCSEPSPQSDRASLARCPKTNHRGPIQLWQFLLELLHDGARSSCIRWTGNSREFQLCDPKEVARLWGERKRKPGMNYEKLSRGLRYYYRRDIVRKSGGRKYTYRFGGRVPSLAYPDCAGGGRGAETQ
Outline: as §1

[8] = target: T5, ELF3 (Homo sapiens, UniProt P78545 1-371); details: protein: recombinant; tags: N-terminal GST; dsDNA, one strand shown
T5 sequence: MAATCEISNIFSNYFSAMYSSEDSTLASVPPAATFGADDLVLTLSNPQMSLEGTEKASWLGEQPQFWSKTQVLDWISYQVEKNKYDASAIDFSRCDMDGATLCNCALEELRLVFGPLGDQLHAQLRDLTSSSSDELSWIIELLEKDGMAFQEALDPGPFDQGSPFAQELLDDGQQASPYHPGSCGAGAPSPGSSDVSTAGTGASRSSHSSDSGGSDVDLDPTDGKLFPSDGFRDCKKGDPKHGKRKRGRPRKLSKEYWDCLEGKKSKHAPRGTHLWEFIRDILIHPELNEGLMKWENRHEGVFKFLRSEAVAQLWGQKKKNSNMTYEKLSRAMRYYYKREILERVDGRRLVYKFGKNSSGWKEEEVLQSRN
Outline: as §1

[9] = target: CRX (Homo sapiens, UniProt O43186 1-299); details: protein: recombinant; tags: N-terminal GST; dsDNA, one strand shown
Outline: as §1

[10] = target: ETV1 (Homo sapiens, UniProt P50549 1-477); details: protein: recombinant; tags: N-terminal GST; dsDNA, one strand shown
Outline: as §1

Chain of ETV5 (P41161 whole entry): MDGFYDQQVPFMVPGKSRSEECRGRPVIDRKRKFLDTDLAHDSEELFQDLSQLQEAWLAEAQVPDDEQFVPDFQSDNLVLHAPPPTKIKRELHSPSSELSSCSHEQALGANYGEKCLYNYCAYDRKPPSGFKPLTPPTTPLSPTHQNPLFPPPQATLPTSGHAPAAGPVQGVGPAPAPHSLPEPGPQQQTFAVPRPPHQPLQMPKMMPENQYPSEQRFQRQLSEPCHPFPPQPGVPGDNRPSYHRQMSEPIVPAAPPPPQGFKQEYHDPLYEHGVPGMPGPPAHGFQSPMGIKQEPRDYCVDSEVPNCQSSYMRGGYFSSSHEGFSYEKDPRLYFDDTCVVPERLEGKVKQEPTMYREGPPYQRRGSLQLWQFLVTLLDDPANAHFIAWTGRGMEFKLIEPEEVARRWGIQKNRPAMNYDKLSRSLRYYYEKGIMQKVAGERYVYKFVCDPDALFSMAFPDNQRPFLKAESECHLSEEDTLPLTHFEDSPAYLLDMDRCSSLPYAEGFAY
Chain of HSF1 (Q00613 whole entry): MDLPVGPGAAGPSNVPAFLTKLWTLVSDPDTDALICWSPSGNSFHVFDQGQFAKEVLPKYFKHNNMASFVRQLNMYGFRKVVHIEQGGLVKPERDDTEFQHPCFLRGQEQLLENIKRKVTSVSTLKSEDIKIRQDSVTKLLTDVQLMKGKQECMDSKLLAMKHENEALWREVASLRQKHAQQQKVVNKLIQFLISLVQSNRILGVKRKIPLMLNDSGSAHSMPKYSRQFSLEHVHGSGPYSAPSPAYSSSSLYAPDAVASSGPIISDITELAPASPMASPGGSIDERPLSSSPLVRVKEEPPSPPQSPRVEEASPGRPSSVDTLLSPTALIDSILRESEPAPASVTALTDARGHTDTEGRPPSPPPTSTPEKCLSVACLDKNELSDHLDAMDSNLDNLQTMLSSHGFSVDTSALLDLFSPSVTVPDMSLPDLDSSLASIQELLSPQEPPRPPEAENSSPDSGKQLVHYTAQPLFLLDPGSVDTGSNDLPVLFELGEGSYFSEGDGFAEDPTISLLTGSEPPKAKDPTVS
Chain of ELF4 (Q99607 whole entry): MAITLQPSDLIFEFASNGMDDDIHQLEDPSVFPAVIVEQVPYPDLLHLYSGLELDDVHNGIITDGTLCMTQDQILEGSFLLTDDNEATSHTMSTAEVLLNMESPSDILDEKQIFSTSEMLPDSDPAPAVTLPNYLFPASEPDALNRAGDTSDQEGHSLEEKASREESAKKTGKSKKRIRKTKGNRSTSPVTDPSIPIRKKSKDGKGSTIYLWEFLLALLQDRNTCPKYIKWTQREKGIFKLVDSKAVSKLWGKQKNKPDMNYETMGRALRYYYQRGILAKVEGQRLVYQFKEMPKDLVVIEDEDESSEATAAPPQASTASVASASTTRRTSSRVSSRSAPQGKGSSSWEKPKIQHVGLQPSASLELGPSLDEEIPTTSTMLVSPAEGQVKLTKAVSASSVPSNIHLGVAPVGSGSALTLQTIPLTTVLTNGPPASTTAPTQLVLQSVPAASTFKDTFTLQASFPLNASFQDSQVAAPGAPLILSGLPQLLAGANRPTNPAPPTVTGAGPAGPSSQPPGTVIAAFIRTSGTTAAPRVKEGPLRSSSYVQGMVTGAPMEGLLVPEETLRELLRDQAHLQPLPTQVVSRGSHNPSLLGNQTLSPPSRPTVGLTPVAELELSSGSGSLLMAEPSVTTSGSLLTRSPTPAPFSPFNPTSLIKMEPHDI
Chain of ETV1 (P50549 whole entry): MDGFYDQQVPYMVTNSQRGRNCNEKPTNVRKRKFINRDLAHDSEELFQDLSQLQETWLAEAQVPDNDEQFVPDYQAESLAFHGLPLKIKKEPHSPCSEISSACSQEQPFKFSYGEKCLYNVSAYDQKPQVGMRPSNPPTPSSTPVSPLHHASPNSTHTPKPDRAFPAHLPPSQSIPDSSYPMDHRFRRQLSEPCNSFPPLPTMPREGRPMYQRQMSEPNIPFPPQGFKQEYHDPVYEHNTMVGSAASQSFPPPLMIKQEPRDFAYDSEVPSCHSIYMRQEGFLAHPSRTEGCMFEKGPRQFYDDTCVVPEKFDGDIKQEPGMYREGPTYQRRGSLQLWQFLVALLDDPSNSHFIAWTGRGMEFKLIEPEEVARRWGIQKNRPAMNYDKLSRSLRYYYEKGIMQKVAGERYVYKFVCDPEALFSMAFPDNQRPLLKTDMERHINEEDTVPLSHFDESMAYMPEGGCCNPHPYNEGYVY
Chain of CRX (O43186 whole entry): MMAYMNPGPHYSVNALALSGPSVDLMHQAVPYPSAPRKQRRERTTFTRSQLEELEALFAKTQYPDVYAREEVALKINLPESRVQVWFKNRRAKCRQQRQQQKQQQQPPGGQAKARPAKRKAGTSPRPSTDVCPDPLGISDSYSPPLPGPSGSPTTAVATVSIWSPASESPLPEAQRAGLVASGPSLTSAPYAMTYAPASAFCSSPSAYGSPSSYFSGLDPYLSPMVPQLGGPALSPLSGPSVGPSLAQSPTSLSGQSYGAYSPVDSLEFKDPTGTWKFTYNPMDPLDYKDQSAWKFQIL

Sequence | binding signal [1] | binding signal [2] | binding signal [3] | binding signal [4] | binding signal [5] | binding signal [6] | binding signal [7] | binding signal [8] | binding signal [9] | binding signal [10]
ATCTAT | 1.08 fold enrichment (6-mer frequency, TF over GST control) | 1.15 fold enrichment (6-mer frequency, TF over GST control) | 1.32 fold enrichment (6-mer frequency, TF over GST control) | 1.27 fold enrichment (6-mer frequency, TF over GST control) | 1.21 fold enrichment (6-mer frequency, TF over GST control) | 1.18 fold enrichment (6-mer frequency, TF over GST control) | 1.13 fold enrichment (6-mer frequency, TF over GST control) | 1.23 fold enrichment (6-mer frequency, TF over GST control) | 1.42 fold enrichment (6-mer frequency, TF over GST control) | 1.16 fold enrichment (6-mer frequency, TF over GST control)
GCTTTC | 1.25 fold enrichment (6-mer frequency, TF over GST control) | 1.24 fold enrichment (6-mer frequency, TF over GST control) | 1.35 fold enrichment (6-mer frequency, TF over GST control) | 1.06 fold enrichment (6-mer frequency, TF over GST control) | 1.23 fold enrichment (6-mer frequency, TF over GST control) | 1.26 fold enrichment (6-mer frequency, TF over GST control) | 1.59 fold enrichment (6-mer frequency, TF over GST control) | 1.47 fold enrichment (6-mer frequency, TF over GST control) | 1.33 fold enrichment (6-mer frequency, TF over GST control) | 1.35 fold enrichment (6-mer frequency, TF over GST control)
TGCTAG | 1.15 fold enrichment (6-mer frequency, TF over GST control) | 1.3 fold enrichment (6-mer frequency, TF over GST control) | 1.94 fold enrichment (6-mer frequency, TF over GST control) | 1.17 fold enrichment (6-mer frequency, TF over GST control) | 1.19 fold enrichment (6-mer frequency, TF over GST control) | 1.26 fold enrichment (6-mer frequency, TF over GST control) | 1.01 fold enrichment (6-mer frequency, TF over GST control) | 1.34 fold enrichment (6-mer frequency, TF over GST control) | 1.21 fold enrichment (6-mer frequency, TF over GST control) | 1.17 fold enrichment (6-mer frequency, TF over GST control)
CATATA | 1.08 fold enrichment (6-mer frequency, TF over GST control) | 1.09 fold enrichment (6-mer frequency, TF over GST control) | 1.03 fold enrichment (6-mer frequency, TF over GST control) | 1.14 fold enrichment (6-mer frequency, TF over GST control) | 1.11 fold enrichment (6-mer frequency, TF over GST control) | 1.07 fold enrichment (6-mer frequency, TF over GST control) | 1.17 fold enrichment (6-mer frequency, TF over GST control) | 1.07 fold enrichment (6-mer frequency, TF over GST control) | 1.09 fold enrichment (6-mer frequency, TF over GST control) | 1.06 fold enrichment (6-mer frequency, TF over GST control)
CTCCGG | 2 fold enrichment (6-mer frequency, TF over GST control) | 1.58 fold enrichment (6-mer frequency, TF over GST control) | 1.18 fold enrichment (6-mer frequency, TF over GST control) | 1.92 fold enrichment (6-mer frequency, TF over GST control) | 1.56 fold enrichment (6-mer frequency, TF over GST control) | 1.58 fold enrichment (6-mer frequency, TF over GST control) | 1.48 fold enrichment (6-mer frequency, TF over GST control) | 1.39 fold enrichment (6-mer frequency, TF over GST control) | 1.02 fold enrichment (6-mer frequency, TF over GST control) | 1.64 fold enrichment (6-mer frequency, TF over GST control)
TATGTA | 1.28 fold enrichment (6-mer frequency, TF over GST control) | 1.25 fold enrichment (6-mer frequency, TF over GST control) | 1.28 fold enrichment (6-mer frequency, TF over GST control) | 1.26 fold enrichment (6-mer frequency, TF over GST control) | 1.38 fold enrichment (6-mer frequency, TF over GST control) | 1.39 fold enrichment (6-mer frequency, TF over GST control) | 1.23 fold enrichment (6-mer frequency, TF over GST control) | 1.52 fold enrichment (6-mer frequency, TF over GST control) | 1.51 fold enrichment (6-mer frequency, TF over GST control) | 1.3 fold enrichment (6-mer frequency, TF over GST control)
TAACCT | 1.3 fold enrichment (6-mer frequency, TF over GST control) | 1.29 fold enrichment (6-mer frequency, TF over GST control) | 1.44 fold enrichment (6-mer frequency, TF over GST control) | 1.17 fold enrichment (6-mer frequency, TF over GST control) | 1.33 fold enrichment (6-mer frequency, TF over GST control) | 1.46 fold enrichment (6-mer frequency, TF over GST control) | 1.13 fold enrichment (6-mer frequency, TF over GST control) | 1.29 fold enrichment (6-mer frequency, TF over GST control) | 1.67 fold enrichment (6-mer frequency, TF over GST control) | 1.31 fold enrichment (6-mer frequency, TF over GST control)
